Results from PubChem BioAssay AID1159580 (chemical genetic matrix, 2015).
About 2,000 (36%) of roughly 5,500 compounds were called active. Roughly 18% stayed inconclusive and do not appear here. Rule as the data show it: active = normalized growth mostly below about 0.91 (no sharp cut-off); inconclusive = no clear call, values can overlap the other calls; inactive = mostly above about 0.92. The list shows a part of the results.

Assay: chemical genetic growth profiling, strain panel (AID 1159580);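 also: tested at 20 µM; growth read once vehicle control cultures reached saturation at 30 °C; 1 = growth at the plate median or of vehicle wells; lower values mean less growth of the strain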
Conditions: S. cerevisiae deletion strains, growth OD
[1] = locus YAR019C, strain CDC15, stronger effect = lower value
[2] = locus YBL105C, strain PKC1, stronger effect = lower value
[3] = locus YBR135W, strain CKS1, stronger effect = lower value
[4] = locus YBR136W, strain MEC1, stronger effect = lower value
[5] = locus YBR160W, strain CDC28, stronger effect = lower value
[6] = locus YDL017W, strain CDC7, stronger effect = lower value
[7] = locus YDL028C, strain MPS1, stronger effect = lower value
[8] = locus YDL101C, strain DUN1, stronger effect = lower value
[9] = locus YDL108W, strain KIN28, stronger effect = lower value
[10] = locus YDL132W, strain cdc53, stronger effect = lower value
[11] = locus YDL214C, strain PRR2, stronger effect = lower value
[12] = locus YDR052C, strain DBF4, stronger effect = lower value
[13] = locus YDR054C, strain cdc34, stronger effect = lower value
[14] = locus YDR226W, strain ADK1, stronger effect = lower value
[15] = locus YDR477W, strain SNF1, stronger effect = lower value
[16] = locus YER123W, strain YCK3, stronger effect = lower value
[17] = locus YER133W, strain GLC7, stronger effect = lower value
[18] = locus YFL009W, strain cdc4, stronger effect = lower value
[19] = locus YFL029C, strain CAK1, stronger effect = lower value
[20] = locus YFR003C, strain YPI1, stronger effect = lower value
[21] = locus YFR019W, strain FAB1, stronger effect = lower value
[22] = locus YFR028C, strain CDC14, stronger effect = lower value
[23] = locus YGR040W, strain KSS1, stronger effect = lower value
[24] = locus YGR052W, strain FMP48, stronger effect = lower value
[25] = locus YGR092W, strain DBF2, stronger effect = lower value
[26] = locus YHR030C, strain SLT2, stronger effect = lower value
[27] = locus YHR079C, strain IRE1, stronger effect = lower value
[28] = locus YHR082C, strain KSP1, stronger effect = lower value
[29] = locus YHR205W, strain SCH9, stronger effect = lower value
[30] = locus YIL147C, strain SLN1, stronger effect = lower value
[31] = locus YJL095W, strain BCK1, stronger effect = lower value
[32] = locus YJL157C, strain FAR1, stronger effect = lower value
[33] = locus YJR016C, strain ILV3, stronger effect = lower value
[34] = locus YJR066W, strain TOR1 (second series), stronger effect = lower value
[35] = locus YJR066W, strain TOR1, stronger effect = lower value
[36] = locus YKL048C, strain ELM1, stronger effect = lower value
[37] = locus YKL067W, strain YNK1, stronger effect = lower value
[38] = locus YKL101W, strain HSL1, stronger effect = lower value
[39] = locus YKL193C, strain SDS22, stronger effect = lower value
[40] = locus YKL203C, strain TOR2, stronger effect = lower value
[41] = locus YLR113W, strain HOG1, stronger effect = lower value
[42] = locus YLR133W, strain CKI1, stronger effect = lower value
[43] = locus YLR403W, strain SFP1, stronger effect = lower value
[44] = locus YML070W, strain DAK1, stronger effect = lower value
[45] = locus YMR001C, strain CDC5, stronger effect = lower value
[46] = locus YMR205C, strain PFK2 (second series), stronger effect = lower value
[47] = locus YMR277W, strain FCP1, stronger effect = lower value
[48] = locus YNL006W, strain LST8, stronger effect = lower value
[49] = locus YNL020C, strain ARK1, stronger effect = lower value
[50] = locus YNL161W, strain CBK1, stronger effect = lower value
[51] = locus YNL183C, strain NPR1, stronger effect = lower value
[52] = locus YNL207W, strain RIO2, stronger effect = lower value
[53] = locus YNL222W, strain SSU72, stronger effect = lower value
[54] = locus YNL307C, strain MCK1 (second series), stronger effect = lower value
[55] = locus YOL078W, strain AVO1, stronger effect = lower value
[56] = locus YOL136C, strain PFK27, stronger effect = lower value
[57] = locus YOR061W, strain CKA2, stronger effect = lower value
[58] = locus YOR119C, strain RIO1, stronger effect = lower value
[59] = locus YOR231W, strain MKK1, stronger effect = lower value
[60] = locus YOR329C, strain SCD5, stronger effect = lower value
[61] = locus YPL031C, strain PHO85, stronger effect = lower value
[62] = locus YPL153C, strain RAD53, stronger effect = lower value
[63] = locus YPL204W, strain HRR25, stronger effect = lower value
[64] = locus YPL209C, strain IPL1, stronger effect = lower value
[65] = locus YPL256C, strain CLN2, stronger effect = lower value
[66] = locus YPR025C, strain CCL1, stronger effect = lower value
[67] = locus YPR106W, strain ISR1, stronger effect = lower value
[68] = locus YPR111W, strain DBF20, stronger effect = lower value
[69] = strain NNK1, stronger effect = lower value
[70] = strain TSCII, stronger effect = lower value
[71] = locus YJL128C, strain PBS2, stronger effect = lower value

Measured: normalized growth

Oc1c(Br)cc(Br)cc1/C=N\n1cnnc1
active: [11] 0.588 | [15] 0.308 | [16] 0.452 | [17] 0.483 | [23] 0.391 | [24] 0.323 | [25] 0.116 | [26] 0.307 | [27] 0.246 | [28] 0.32 | [29] 0.0783 | [31] 0.26 | [32] 0.412 | [35] 0.287 | [36] 0.289 | [37] 0.503 | [38] 0.225 | [40] 0.244 | [41] 0.369 | [42] 0.305 | [43] 0.122 | [44] 0.606 | [46] 0.355 | [49] 0.259 | [51] 0.354 | [54] 0.138 | [56] 0.517 | [57] 0.15 | [58] 0.237 | [59] 0.316 | [61] 0.303 | [62] 0.416 | [63] 0.348 | [65] 0.462 | [69] 0.289
inactive: [1] 0.938 | [2] 0.942 | [3] 0.943 | [4] 0.943 | [5] 0.958 | [6] 0.943 | [7] 0.941 | [8] 0.915 | [9] 0.945 | [10] 0.947 | [12] 0.947 | [13] 0.933 | [14] 0.947 | [18] 0.954 | [19] 0.949 | [20] 0.945 | [21] 0.791 | [22] 0.958 | [30] 0.907 | [33] 0.951 | [34] 0.728 | [39] 0.943 | [45] 0.903 | [47] 0.931 | [48] 0.927 | [50] 0.944 | [52] 0.942 | [53] 0.944 | [55] 0.926 | [60] 0.934 | [64] 0.95 | [66] 0.946 | [67] 0.918 | [68] 0.918 | [70] 0.938

Oc1c(Cl)cc(Cl)cc1C=Nc1ccc(Sc2ccccc2)nc1Sc1ccccc1
active: [11] 0.675 | [15] 0.6 | [17] 0.635 | [23] 0.684 | [25] 0.217 | [26] 0.322 | [27] 0.472 | [28] 0.599 | [29] 0.462 | [31] 0.414 | [32] 0.56 | [35] 0.482 | [36] 0.734 | [37] 0.584 | [38] 0.674 | [41] 0.667 | [42] 0.585 | [43] 0.49 | [46] 0.59 | [49] 0.566 | [54] 0.517 | [57] 0.392 | [58] 0.652 | [59] 0.509 | [61] 0.598 | [62] 0.535 | [63] 0.577 | [65] 0.619
inactive: [1] 0.938 | [2] 0.958 | [3] 0.954 | [4] 0.954 | [5] 0.954 | [6] 0.956 | [7] 0.922 | [8] 0.97 | [9] 0.945 | [10] 0.95 | [12] 0.968 | [13] 0.95 | [14] 0.956 | [16] 0.7 | [18] 0.945 | [19] 0.943 | [20] 0.955 | [21] 0.916 | [22] 0.942 | [24] 0.616 | [30] 0.939 | [71] 0.913 | [33] 0.961 | [34] 0.771 | [39] 0.945 | [40] 0.748 | [44] 0.727 | [45] 0.943 | [47] 0.929 | [48] 0.942 | [50] 0.957 | [51] 0.606 | [52] 0.962 | [53] 0.938 | [55] 0.955 | [56] 0.693 | [60] 0.948 | [64] 0.951 | [66] 0.95 | [67] 0.956 | [68] 0.941 | [69] 0.965 | [70] 0.95

Oc1c(Br)cc(Br)cc1C=Nc1ccc(Sc2ccccc2)nc1Sc1ccccc1
inactive: [1] 0.92 | [2] 0.945 | [3] 0.926 | [4] 0.945 | [5] 0.936 | [6] 0.948 | [7] 0.917 | [8] 0.969 | [9] 0.926 | [10] 0.931 | [12] 0.955 | [13] 0.927 | [14] 0.932 | [18] 0.927 | [19] 0.937 | [20] 0.94 | [22] 0.924 | [30] 0.931 | [71] 0.904 | [33] 0.953 | [39] 0.93 | [45] 0.922 | [47] 0.904 | [48] 0.941 | [50] 0.945 | [52] 0.953 | [53] 0.915 | [55] 0.928 | [60] 0.951 | [64] 0.949 | [66] 0.935 | [67] 0.945 | [68] 0.915 | [69] 0.945 | [70] 0.928
active: [11] 0.331 | [15] 0.311 | [16] 0.364 | [17] 0.285 | [23] 0.351 | [24] 0.196 | [25] 0.155 | [26] 0.103 | [27] 0.151 | [28] 0.155 | [29] 0.0625 | [31] 0.14 | [32] 0.208 | [34] 0.591 | [35] 0.162 | [36] 0.483 | [37] 0.24 | [38] 0.353 | [40] 0.388 | [41] 0.383 | [42] 0.226 | [43] 0.134 | [44] 0.406 | [46] 0.248 | [49] 0.174 | [51] 0.236 | [54] 0.222 | [56] 0.43 | [57] 0.142 | [58] 0.313 | [59] 0.196 | [61] 0.29 | [62] 0.249 | [63] 0.311 | [65] 0.314
